What was measured:
Experiment in all cases: yeast three-hybrid, YBZ-1, SC-Leu-His + 0.5 mM 3-AT, 4 days
Conditions in all cases: tags: N-Gal4 AD-HA kept; label: inside an RPR1-promoter hybrid RNA with tandem MS2 sites; ssRNA
PUM1 PUF domain R4-DFI = PUM1 PUF domain R4-DFI (Homo sapiens, UniProt Q14671 828-1176, N971D;H972F;Q975I)
In short: (§1)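 The interaction score is the log change in variant frequency from input to selection. Scores were computed in log2 with a pseudocount of 1 for absent variants, using Illumina sequencing of PCR-amplified repeat regions. The input came from four days on SC-Leu and the selection from four days on SC-Leu-His + 0.5 mM 3-AT. The cells were strain YBZ-1 (LexA–MS2 coat fusion, HIS3 reporter) co-expressing Pumilio-1 PUF domain libraries and matching RNA elements from a centromeric plasmid.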

PUM1 PUF domain R4-EYQ = PUM1 PUF domain R4-EYQ (Homo sapiens, UniProt Q14671 828-1176, N971E;H972Y)
In short: as §1

PUM1 PUF domain R4-SNV = PUM1 PUF domain R4-SNV (Homo sapiens, UniProt Q14671 828-1176, N971S;H972N;Q975V)
In short: as §1

PUM1 PUF domain R3-ASE = PUM1 PUF domain R3-ASE (Homo sapiens, UniProt Q14671 828-1176, C935A;R936S;Q939E)
In short: as §1

PUM1 PUF domain R3-WCS = PUM1 PUF domain R3-WCS (Homo sapiens, UniProt Q14671 828-1176, C935W;R936C;Q939S)
In short: as §1

PUM1 PUF domain R3-VWC = PUM1 PUF domain R3-VWC (Homo sapiens, UniProt Q14671 828-1176, C935V;R936W;Q939C)
In short: as §1

PUM1 PUF domain R4-TPE = PUM1 PUF domain R4-TPE (Homo sapiens, UniProt Q14671 828-1176, N971T;H972P;Q975E)
In short: as §1

PUM1 PUF domain R7-QSR = PUM1 PUF domain R7-QSR (Homo sapiens, UniProt Q14671 828-1176, S1079Q;N1080S;E1083R)
In short: as §1

PUM1 PUF domain R8-LRK = PUM1 PUF domain R8-LRK (Homo sapiens, UniProt Q14671 828-1176, N1122L;Y1123R;Q1126K)
In short: as §1

PUM1 PUF domain R4-NRC = PUM1 PUF domain R4-NRC (Homo sapiens, UniProt Q14671 828-1176, H972R;Q975C)
In short: as §1

Sequence: GGCUAGAACUAGUGGAUCCCCCGGCGCCCGGCGGCUCGAGCCCGGGUAAGUGUACAUAGUCUGCAUGCCGCCGGGCGCCAUGCCUGCAGGUCGACUCUAGAAAACAUG
- binding signal (PUM1 PUF domain R4-DFI): 3.24 log2 enrichment (interaction score)
- binding signal (PUM1 PUF domain R4-EYQ): 3.27 log2 enrichment (interaction score)
- binding signal (PUM1 PUF domain R4-SNV): 3.34 log2 enrichment (interaction score)

Sequence: GGCUAGAACUAGUGGAUCCCCCGGCGCCCGGCGGCUCGAGCCCGGGUAAGUGUAAGUAGUCUGCAUGCCGCCGGGCGCCAUGCCUGCAGGUCGACUCUAGAAAACAUG
- binding signal (PUM1 PUF domain R3-ASE): 4.6 log2 enrichment (interaction score)
- binding signal (PUM1 PUF domain R3-WCS): 2.96 log2 enrichment (interaction score)

Sequence: GGCUAGAACUAGUGGAUCCCCCGGCGCCCGGCGGCUCGAGCCCGGGUAAGUGUAAUUAGUCUGCAUGCCGCCGGGCGCCAUGCCUGCAGGUCGACUCUAGAAAACAUG
- binding signal (PUM1 PUF domain R3-VWC): 3.83 log2 enrichment (interaction score)
- binding signal (PUM1 PUF domain R3-WCS): 1.01 log2 enrichment (interaction score)

Sequence: GGCUAGAACUAGUGGAUCCCCCGGCGCCCGGCGGCUCGAGCCCGGGUAAGUGUAUAUAGUCUGCAUGCCGCCGGGCGCCAUGCCUGCAGGUCGACUCUAGAAAACAUG
- binding signal (PUM1 PUF domain R4-TPE): 3.03 log2 enrichment (interaction score)
- binding signal (PUM1 PUF domain R4-SNV): 3.72 log2 enrichment (interaction score)

Sequence: GGCUAGAACUAGUGGAUCCCCCGGCGCCCGGCGGCUCGAGCCCGGGUAAGUUUAAAUAGUCUGCAUGCCGCCGGGCGCCAUGCCUGCAGGUCGACUCUAGAAAACAUG
- binding signal (PUM1 PUF domain R7-QSR): 3.84 log2 enrichment (interaction score)

Sequence: GGCUAGAACUAGUGGAUCCCCCGGCGCCCGGCGGCUCGAGCCCGGGUAAGCGUAAAUAGUCUGCAUGCCGCCGGGCGCCAUGCCUGCAGGUCGACUCUAGAAAACAUG
- binding signal (PUM1 PUF domain R8-LRK): 2.19 log2 enrichment (interaction score)

Sequence: GGCUAGAACUAGUGGAUCCCCCGGCGCCCGGCGGCUCGAGCCCGGGUAAGUGUAAAUAGUCUGCAUGCCGCCGGGCGCCAUGCCUGCAGGUCGACUCUAGAAAACAUG
- binding signal (PUM1 PUF domain R8-LRK): 1.28 log2 enrichment (interaction score)
- binding signal (PUM1 PUF domain R4-EYQ): 1.61 log2 enrichment (interaction score)
- binding signal (PUM1 PUF domain R4-SNV): 1.05 log2 enrichment (interaction score)
- binding signal (PUM1 PUF domain R4-NRC): 3.78 log2 enrichment (interaction score)

— publication PMC8384837, “Expanding the binding specificity for RNA recognition by a PUF domain”
